Bioassay records from PubChem BioAssay.
Only some compounds are listed: those with a hit (about 19% of all), similar ones and a draw of the others.
DT40 TDP1 CPT: DT40-hTDP1 cell growth loss with CPT; chicken DT40 Tdp1-/-;hTDP1 cells + 20 nM CPT, ATP luminescence, 48 h; Potency, µM (highest dose often 46.2 µM), for the others: at the highest dose activity change, negative = growth inhibition, usual class: inhibitors; actives 12% (n = 420,000); AID 686979; also: potency is read from the fitted curve at half-maximal effect; % is scaled to controls: 0 for no effect and ±100 for the full control effect; nearly all actives have a fitted effect of over 55% in size
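Cell growth measured by CellTiter-Glo luminescence after a minimum 48 h, 37 C compound exposure with 20 nM CPT in Tdp1-knockout DT40 cells stably expressing hTDP1, seeded 400/well; qHTS titration format.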
IL1B secr inh: inflammasome signaling inhibition, IL-1 beta readout | THP-1 LPS/ATP IL-1B secretion, AlphaLISA, 16 h; active compounds read low | activity change, % at 57.5 µM | actives 4.7% (n = 360,000) | AID 743279; in the data active = activity change below about -50%; inconclusive = mostly about -30% to -49%; also: % is scaled to controls: 0 for no effect and ±100 for the full control effect
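THP-1 cells pretreated 1 hr with compounds (up to 57.5 uM final), then stimulated with LPS (250 ng/mL final) plus ATP (1.25 mM final); secreted IL-1B measured by AlphaLISA after 16 hr, decreased signal indicating inhibition.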
DT40 TDP1 no CPT: qHTS for Inhibitors of human tyrosyl-DNA phosphodiesterase 1 (TDP1): qHTS in cells in absence of CPT; DT40 Tdp1-/- hTDP1 cells, no CPT, ATP luminescence, 48 h; actives 15% (n = 420,000); AID 686978, 2013; Potency, µM (top dose mostly 46.2 µM), for the others: at the highest dose activity change, negative = growth inhibition, hits mostly inhibitors; also: potency is read from the fitted curve at half-maximal effect; % is scaled to controls: 0 for no effect and ±100 for the full control effect; nearly all actives have a fitted effect of over 55% in size
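A cellular qHTS used chicken DT40 cells lacking endogenous Tdp1 but carrying stably transfected human TDP1. Compounds were applied without camptothecin, and cell growth kinetics were judged by ATP-dependent luminescence after ≥48 hr.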
MCF10A rerep: induces DNA re-replication in MCF 10a normal breast cells; MCF 10A DNA re-replication, Hoechst nuclear intensity, 48 h; Potency, µM (series often up to 46.1 µM), for inactives: at the top dose activity, positive = re-replication, hits mostly activators; actives 2.9% (n = 350,000); also: potency is read from the fitted curve at half-maximal effect; % of control where 0% means no effect; nearly all actives have a fitted effect of over 50% in size
BCR signal inh: inhibitors of chronic active B-cell receptor signaling; Potency, µM (series often up to 46.1 µM), for the others: at the highest dose activity change, negative = inhibition, actives largely listed as inhibitors; actives 0.05% (n = 340,000); ABC-DLBCL IkBa-CBG/CBR reporter, luminescence ratio, 4 h; active = well fitted inhibition curve with a large enough effect in the signal ratio, with a control signal flat, not every such curve was filed as active; inconclusive = small, poorly fitted or top-dose-only effect, or effect the other way, or a change in a side signal; the % refers to the signal ratio;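 also: potency is read from the fitted curve at half-maximal effect; plate controls were basal doxycycline-induced cells for no effect and cells given 10 µM MG132 for full effect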
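Compounds up to 46 uM were incubated four hours with TMD8 cells whose green CBG68 luciferase is fused to IkappaBalpha; red CBR luminescence normalised the signal, and concentration-effect curves were fitted to fusion, red and ratio data.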
SW480 rerep: induces DNA re-replication in SW480 colon adenocarcinoma cells; SW480 DNA re-replication, Hoechst DNA content imaging, 48 h; Potency, µM (top dose mostly 46.1 µM), for inactives: at the top dose re-replication activation, usual class: activators; actives 1.8% (n = 340,000); also: potency is read from the fitted curve at half-maximal effect; % of control where 0% means no effect; nearly all actives have a fitted effect of over 55% in size
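SW480 cells exposed to compounds for 48 hr at 37 C, 5% CO2, then Hoechst-stained 40 min. Nuclear DNA content imaged by fluorescence scanning (405 nm excitation, 500-530 nm emission); re-replication scored as increased high-intensity nuclei.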
* = called active by the depositor; ? = inconclusive; / = no result given; ! = not confirmed by another sample; [ ] = another dose, or the depositor's remark. Unless noted, calls follow the shape of the dose curve; as a rule, active = well fitted curve in the direction sought with a large enough effect; inconclusive = small, poorly fitted or top-dose-only effect, or another doubt; inactive = no such curve, though single readings can be large; an effect the other way counts as inactive or inconclusive.

SMILES | DT40 TDP1 CPT | IL1B secr inh | DT40 TDP1 no CPT | MCF10A rerep | BCR signal inh | SW480 rerep
CCOC(=O)C1CCCN(C(=O)c2cc(C#N)cs2)CC1 (stereo not drawn) | 1% | 0 | 5% | / | / | /
CC1(C)CC2(CC(c3ccccc3)Oc3cc(O)ccc32)NC(=S)N1 (stereo not drawn) | 21µM* | 24 | 21µM* | 7% | -4% | 5%
Cc1c(Cl)cccc1NC(=O)c1oc2ccc(S(=O)(=O)N3CCCCCC3)cc2c1C | ? | / | 8.2µM* | / | 0% | /
O=C(c1cc(C2CC2)nn1-c1ccccc1)N1CCN(c2ccc(O)cc2)CC1 | ? | -13 | ? | 27% | 9% | ?
COc1cccc(-c2csc(N3CCN(C(=S)NCC(C)C)CC3)n2)c1 | 18µM* | -24 | ? | ? | 0% | -28%[1.84 µM]
O=C(CCNC(=O)c1ccc(Br)cc1)NC1CCCc2ccccc21 (stereo not drawn) | -15% | -15 | -14% | ? | 8% | ?
CCn1nc(NC(=O)c2ccncc2)c2cc3cccc(C)c3nc21 | -24% | -17 | -23% | 29% | 3% | -3%
O=C(Nc1nncs1)c1ccc(F)c(S(=O)(=O)N2CCCCC2)c1 | -11% | 28 | 3% | 0% | -1% | 1%
COc1ccc(Nc2nc3[nH]c(=O)cc(O)c3s2)cc1 | 12µM* | -13 | 18µM* | 16% | -1% | 2%
CC(=O)O[C@H]1CC[C@H]2[C@@H]3CCc4cc(O)ccc4[C@H]3CC[C@]12C | ? | 8 | ? | ? | ? | ?
Nc1ccccc1-n1c(=O)n(Cc2ccccc2F)c(=O)c2[nH]cnc21 | ? | -6 | 21µM* | -1% | 0% | 0%
Cc1cc(S(=O)(=O)N2CCN(Cc3noc(CCC(=O)N4CCCCC4)n3)CC2)ccc1F | 16µM* | / | ? | / | / | /
Cc1ccc(C(=O)Nc2sc3c(c2C(=O)O)CCCC3)o1 | ? | ? | ? | 0% | ? | 3%
Cc1csc(SCC(=O)NCc2ccccc2)n1 | -10% | 13 | -8% | -28% | ? | 8%[1.84 µM]
CC1(C)[C@@H](O)CC[C@]2(C)[C@H]3C(=O)C=C4[C@@H]5C[C@@](C)(C(=O)O)CC[C@]5(C)CC[C@@]4(C)[C@]3(C)CC[C@@H]12 | 7.5µM*! | 9 | 2.4µM*! | -37% | 0% | -11%
O=C(NCCCN1CCOCC1)c1cn(-c2ccccc2)nc1-c1ccc(Br)cc1 | ? | ? | 16µM* | 8% | -13% | 3%
COc1cccc(C(=O)NCC2CCCN(C(=O)Cc3cccc(C)c3)C2)c1OC (stereo not drawn) | ? | 20 | ? | / | / | /
Cn1c(=O)c2c(nc(CN3CCN(c4cccc(Cl)c4)CC3)n2CCc2ccccc2)n(C)c1=O | 13µM* | -26 | 10µM* | ? | / | 22%
Cc1ccc(S(=O)(=O)NC(C)(C)CN2CCC(Cc3ccccc3)CC2)cc1 | 16µM* | ? | 18µM* | ? | 3% | ?
CCC1(c2ccc(F)cc2)NC(=O)N(CC(=O)Nc2ccc(S(N)(=O)=O)cc2)C1=O (stereo not drawn) | 3% | 2 | 15% | 6% | -3% | -14%
COc1cc2sc3cc(NCc4ccc5c(c4)OCO5)ccc3c(=O)c2cc1OC | ? | -22 | 16µM* | 22% | -4% | ?
Cc1ccc(C(=O)N2CCN(c3ccccc3)CC2)cc1S(=O)(=O)N1CCCC1 | 29µM* | -9 | ? | 22% | -5% | ?
CCCn1nnc(NC(=S)NC(=O)c2cccs2)n1 | 21µM* | 0 | 18µM* | 19% | ? | /
Cc1cc(C(=O)N/N=C/c2ccc(N(C)C)o2)cs1 | 23µM* | 11 | 16µM* | 22% | ? | ?
O=c1[nH]c(SCCc2ccccc2)nc2c1CCC2 | ? | -5 | 7.3µM* | / | / | /
SMILES | DT40 TDP1 CPT | IL1B secr inh | DT40 TDP1 no CPT | MCF10A rerep | BCR signal inh | SW480 rerep
CCOC(=O)C1=C(c2ccccc2)NC(=O)NC1c1cc(OC)c(O)c([N+](=O)[O-])c1 (stereo not drawn) | -22% | -3 | ? | -2% | 8% | 3%
Fc1ccc2nc(Nc3nc4cc5c(cc4s3)OCCO5)sc2c1 | 16µM* | 0 | ? | 15µM* | ? | 20%
Cc1ccc(NC(=O)/C=C\C(=O)O)c([N+](=O)[O-])c1 | -1% | 5 | -7% | -5% | 2% | -7%
Cc1cccc(C(P(=O)(c2ccccc2)c2ccccc2)P(=O)(c2ccccc2)c2ccccc2)n1 | ? | -10 | 16µM* | 2% | 0% | -1%
Cn1c(S(=O)(=O)c2ccc([N+](=O)[O-])cc2)nc(Br)c1Br | 21µM* | / | ? | -19% | -1% | -6%
O=C(Nc1ccc(OC(F)(F)F)cc1)NC1COc2ccccc2C1 (stereo not drawn) | -23% | / | -23% | / | / | /
CCCn1cnc2c(SCc3ccccc3Cl)nc(N)nc21 | ? | ? | ? | ? | / | -5%
CC(=O)N(NC(=O)c1ccccc1Cl)C1CC(=O)N(c2ccc(C)cc2)C1=O (stereo not drawn) | -3% | 16 | -1% | 16µM* | 9% | 18%
N#Cc1ccc(CSc2nnc(NC(=O)CCc3nc4ccccc4c(=O)[nH]3)s2)cc1 | 5% | -7 | -3% | 5% | -4% | -3%
CN(C)c1ccc(/C=C2\Oc3ccc(C#Cc4cccc(N)c4)cc3C2=O)cc1 | ? | -18 | -46% | 4.6µM* | ? | 5.2µM*
CCC(=O)NCCSc1c[nH]c2ccccc12 | -4% | 14 | 3% | -2% | -19% | 2%
CCn1c(SCC(=O)N2CCCC2)nc2ccccc2c1=O | -5% | -10 | -16% | -1% | ? | -1%
CCOC(=O)CNc1nc(Cl)nc(N2CCCCC2)n1 | 3% | 3 | -4% | -5% | 7% | -1%
COc1ccc2c(c1)c(/C=N/Nc1ccc(C(=O)O)cc1)c(C)n2C | 10% | 13 | -15% | 2% | ? | -1%
Cc1ccc(S(=O)(=O)N2CCN(C(C)C(=O)Nc3ccccc3-c3ccccc3)CC2)cc1 (stereo not drawn) | ? | 0 | 16µM* | 4% | 0% | -30%
COc1ccc(Nc2cc(C(=O)NCCCN3CCOCC3)c3ccccc3n2)cc1OC | 29µM* | -21 | ? | 1% | ? | 0%
